Source: PubChem BioAssay AID652010 (The Scripps Research Institute Molecular Screening Center, 2013)
Among all 370,000 compounds or so, about 4,100 (1.1%) were called active. The list comes from a sample in which actives are over-represented; it also holds similar structures and randomly drawn compounds. Values without a mark were called inactive.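 Rule for the calls: active = inhibition above the mean over all tested compounds plus 3 SD (cut at about 3.6% in these data); inactive = the rest.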

Assay: relief of DAX-1 repression of SF-1 activity – cell-based, luminescence, SF-1 (NR5A1), full-length DAX-1, primary screen (AID 652010);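 note: 0% = DAX-1 cells with DMSO and 100% = cells lacking DAX-1 with DMSO; higher inhibition means more luminescence from relief of DAX-1 repression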
Conditions: HEK293T StAR-luciferase reporter, SF-1/DAX-1 repression relief; at 6.8 µM; hits give high values
In the case of `Cc1ccc(-c2nc(-c3cccnc3)sc2CC(=O)Nc2ccc(C)c(Cl)c2)cc1`, the inhibition is reported as -0.1%. Work on `O=C(c1ccco1)N1CCN(C(=O)c2cc(-c3ccccc3F)no2)CC1` yielded an inhibition of 0.38%. In the case of `CC(=O)Nc1cccc(C(=O)OCC(=O)NCc2cc(C)c(O)c(C)c2)c1`, the inhibition is reported as 2.37%. With `COc1ccc(C2Nc3ccccc3C(=O)N2c2ccc(Cl)cc2)cc1Cn1cc([N+](=O)[O-])cn1` (centres undefined) the inhibition was 3.84% (active). In the case of `O=C(O)c1cccc(N=NN2CCCCCC2)c1`, the inhibition is reported as 6.35% (active). `O=C(c1cc2sccc2n1Cc1ccc(F)cc1)N1CCc2ccccc21` gave an inhibition of -0.14%. Work on `CCCCNC(=O)C[C@H]1C(=O)N(Cc2ccc(OC)cc2)C2=CCCC[C@@]21C(=O)OCC` yielded an inhibition of -0.74%. `C=CCN(C)CC#Cc1ccccc1` showed an inhibition of 1.58%. In the case of `O=C(c1cc(-c2ccccc2O)on1)N1CCCC1`, the inhibition is reported as 6.48% (active). In the case of `COC(=O)c1cc2c(c3c4ccccc4n(S(=O)(=O)c4cccc(C)c4)c13)C(=O)N(Cc1ccccc1)C2`, the inhibition is reported as -1.85%. In the case of `O=C(Nc1ccc(N2CCOCC2)c(Cl)c1)c1ccc(S(=O)(=O)N2CCOCC2)cc1`, the inhibition is reported as -0.43%. In the case of `O=C(Cn1[nH]c(=O)c2ccccc2c1=O)Nc1cccc(-c2nnc3n2CCCCC3)c1`, the inhibition is reported as -0.2%. `CC(c1c[nH]c2ccccc12)c1c(-c2ccccc2)n(C)c2ccccc12` (centres undefined) gave an inhibition of -0.37%. For `Cc1ccc(NC(=O)c2csc3c2CCCC3)cc1`, the inhibition was 4.28% (active). In the case of `Cc1cccc(OC(C)C(=O)N2CCc3ccccc3C2)c1` (centres undefined), the inhibition is reported as -0.08%. Work on `COc1cc(OC)c(C(=O)NNC(=O)c2ccccc2-n2cccc2)cc1OC` yielded an inhibition of 0.07%. For `COCC(=O)N[C@@H]1C[C@@H]2O[C@@H](CO)CC[C@@H]2O[C@@H]1CCc1ccc(-c2ccccc2)cc1`, the inhibition was -0.14%. `CN(C)c1ccc(NC(=O)NC2CCCCN(Cc3ccc(Cl)cc3)C2=O)cc1` (centres undefined) gave an inhibition of -1.13%. `O=C(CSc1nnc(-c2ccco2)o1)NCC(=O)c1ccccc1` showed an inhibition of 1.51%. In the case of `CC1(C)OC(=O)C2=C(CC(CCc3ccccc3)OC2c2ccc(Cl)cc2)O1` (centres undefined), the inhibition is reported as -1.2%. With `Cc1ccc(-c2nc3ccccc3[nH]2)cc1N` the inhibition was 6.54% (active). In the case of `CN1C(=O)/C(=C/C=C2\SCCN2C)OC1=S`, the inhibition is reported as 3.87% (active). For `O=[N+]([O-])c1ccc2oc(-c3cccc(O)c3)nc2c1`, the inhibition was 5.24% (active). `Cc1ccc(NC(=S)NNC(=O)CSc2nnc(SCc3ccccc3Cl)s2)cc1` showed an inhibition of -0.55%. Work on `O=CN1CCN(C(=O)c2ccc(Br)o2)CC1` yielded an inhibition of -0.07%. In the case of `CNC(=O)c1[nH]cnc1C(=O)N[C@@H](CC(C)C)C(=O)OC(C)(C)C`, the inhibition is reported as -0.49%. Work on `CCc1nc2ccc(C(=O)Nc3ccc(OC)c(OC)c3)cn2c1N(C)C(=O)c1cccc(OC)c1` yielded an inhibition of -1.08%. `S=C(Nc1ccc(Cl)cc1Cl)N1CCCC1` gave an inhibition of 2.27%. In the case of `O=C(CCc1ccccc1)Nc1ncc([N+](=O)[O-])s1`, the inhibition is reported as 4.52% (active). For `C=CCn1c(SCC(=O)/C(C#N)=C(\C)N)nc2sc(C)c(C)c2c1=O`, the inhibition was -0.39%. `O=C(c1c[nH]c2ccccc12)N1CCC(Oc2cccnc2)CC1` showed an inhibition of -0.43%. `CN1C[C@]2(C=C3CCCCC3n3c(=O)n(-c4ccccc4)c(=O)n32)N=C1NC(=O)c1ccccc1` (some centres undefined) gave an inhibition of -0.17%. Work on `C/C(=N\Nc1nc2ccccc2[nH]1)c1cccs1` yielded an inhibition of 3.55%. `CN(C)Cc1cn(-c2ccc(-c3noc4c3C(=O)N(CC(=O)N3CCOCC3)CC4)cc2)nn1` gave an inhibition of -0.33%. `CC(NC(=O)COC(=O)c1ccc2ccccc2n1)c1ccccc1` (centres undefined) gave an inhibition of 0.44%. With `C=CCN1C(=O)[C@@H](CC(=O)N2CCN(C(=O)c3ccco3)CC2)[C@]2(C(=O)OC)CCCCC=C12` the inhibition was 0.15%. In the case of `CC(Oc1ccccc1[N+](=O)[O-])C(=O)N/N=C/c1ccoc1` (centres undefined), the inhibition is reported as 6.45% (active). With `C/C(=N\OC(=O)c1ccccc1)c1c(C)nc2cc(C)ccn12` the inhibition was -0.48%. For `O=c1c2c(nc3n1CCCCC3)sc1c(O)cccc12`, the inhibition was 4.81% (active). Work on `COc1ccc2cc(CCl)c(Cl)nc2c1` yielded an inhibition of -0.14%. `COc1ccnc(NC(=S)N2CCN(c3ncc(C(F)(F)F)cc3Cl)CC2)c1` gave an inhibition of -0.4%. For `CCc1ccc(NC2Nc3cc(C)nn3S2)cc1` (centres undefined), the inhibition was 4.78% (active). Compound `CC(C)Cc1cc(C(=O)Nc2cc(Br)ccc2O)no1` has an inhibition of 1.06%. `C#CCNC(=O)C[C@H]1C[C@@]2(C(=O)OC)C(=C[C@H](C(C)C)O[C@@H]2C2CC2)N(Cc2ccco2)C1=O` showed an inhibition of 0.65%. In the case of `Cc1cc(C#N)c(SCC(N)=O)nc1-c1ccc(F)cc1`, the inhibition is reported as 0.32%. Work on `CC(C)N1CCCCC(NC(=O)c2ccc3ccccc3c2)C1=O` (centres undefined) yielded an inhibition of 0.26%. Work on `CCN(CC)S(=O)(=O)c1cccc(NC(=O)c2ccc(S(=O)(=O)N3CCCC3)cc2)c1` yielded an inhibition of -3.89%. In the case of `O=C1Nc2ccccc2C1=NN=Cc1ccco1`, the inhibition is reported as -1.23%. `CC(C)c1nc2cc(C(=O)NC(C)c3cnn(C)c3)ccc2o1` (centres undefined) gave an inhibition of -0.03%. With `CC(C(=O)N1CCc2ccccc21)N(C)CC(=O)Nc1ccc(F)cc1` (centres undefined) the inhibition was -0.82%. `Cc1ccc(-n2c(SCC(=O)Nc3ccc(S(=O)(=O)Nc4nccs4)cc3)nnc2-c2cccnc2)cc1` showed an inhibition of 0.65%. For `CCN(CC)CCN(C(=O)c1ccc(N2C(=O)CCC2=O)cc1)c1nc2cc3c(cc2s1)OCO3`, the inhibition was 1.06%. `C/C(=N\NC(=O)c1ccc(NS(=O)(=O)c2cccs2)cc1)c1ccc2ccccc2c1` gave an inhibition of 0.35%. Work on `COc1ccc(OCc2cc(C(=O)NCC3(C)COC3)no2)c(Cl)c1` yielded an inhibition of -0.13%. Compound `O=C(CNS(=O)(=O)c1ccccc1F)N1CCN(c2ccccn2)CC1` has an inhibition of -0.44%. With `Cc1cc(=O)n(C)c(=O)n1CCCNc1ccccc1` the inhibition was 0.36%. With `CCCCC[C@H](C)N1C[C@@H](COCc2ccccc2)Oc2cc(N3CC[C@@H](N(C)C)C3)ccc2S1(=O)=O` the inhibition was 0.28%. Work on `COc1ccccc1C(=O)CSc1nnc(-c2ccccn2)n1-c1ccccc1` yielded an inhibition of -0.86%. Compound `COC(=O)[C@]1(C#N)CC(=O)N(CC2CCCCC2)[C@@H]1c1ccccc1` has an inhibition of 1.2%.
